Records with an inconclusive call do not appear. Activity calls are given as the source filed them. Calls come from the whole dose curve; as a rule, active = well fitted inhibition curve with a large enough effect; inconclusive = small, poorly fitted or top-dose-only effect; inactive = flat fitted curve, though single readings scatter.
Experiments:
Experiment in all cases: qHTS profiling for inhibitors of Plasmodium falciparum proliferation (AID 504749); note: nearly all actives have a fitted effect of over 60% in size
Details in all cases: P. falciparum in erythrocytes, SYBR Green DNA, 72 h; series mostly up to 28.7 µM
CP315 = test system: CP315
In short: (§1)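 SYBR Green fluorescence of parasite DNA, read after lysis and overnight dark incubation, measured growth over 72 h in erythrocyte culture at 0.3% parasitemia and 2.5% hematocrit. Data normalised to DMSO and 0.29 uM artemisinin, with plate-drift correction.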

CP325 = test system: CP325
In short: as §1

CP329 = test system: CP329
In short: as §1

DIV17 = test system: DIV17
In short: as §1

DIV30 = test system: DIV30
In short: as §1

ECU = test system: ECU
In short: as §1

CP335 = test system: CP335
In short: as §1

DIV14 = test system: DIV14
In short: as §1

Dd2 = test system: Dd2
In short: as §1

DFO2036 = test system: DFO2036
In short: as §1

Measured: Potency
Potency is the fitted concentration of half-maximal effect.

NCCNc1cccc2ccccc12
inactive: CP315 | CP325 | CP329 | DIV30 | ECU
active: DIV17 15.1 µM

Cn1c(=O)c2[nH]c(Br)nc2n(C)c1=O
not listed: DFO2036
inactive: all other assays above

CN1CCC(OC(c2ccccc2)c2ccccc2)CC1
inactive: CP315 | ECU
active: Dd2 3.98 µM

CN(C)C(=O)Nc1ccc(Cl)c(Cl)c1
inactive: CP325 | DFO2036 | ECU
active: DIV14 3.01 µM | DIV17 4.78 µM

CC(=O)O[C@]1(C(C)=O)CC[C@H]2[C@@H]3C=C(Cl)C4=CC(=O)CC[C@]4(C)[C@H]3CC[C@@]21C
active: CP325 15.1 µM

NC(N)=NN=C(/C=C/c1ccc([N+](=O)[O-])o1)/C=C/c1ccc([N+](=O)[O-])o1
active: CP335 4.78 µM | DFO2036 11.2 µM | DIV14 7.57 µM | DIV17 7.57 µM | Dd2 2.82 µM | ECU 12.6 µM

CCN(CC)CCOc1ccccc1C(=O)CCc1ccccc1
inactive: CP315 | ECU
active: DIV14 6.75 µM | DIV17 7.57 µM | Dd2 4.47 µM

Oc1c(Cl)cc(Cl)c(Cl)c1Cc1c(O)c(Cl)cc(Cl)c1Cl
active: CP315 6.75 µM | CP329 13.5 µM | DIV14 10.7 µM | DIV17 12 µM | DIV30 13.5 µM | Dd2 12.6 µM | ECU 12.6 µM

CC(=O)O[C@H]1C[C@@H]2CC[C@@H]3[C@H](CC[C@@]4(C)[C@H]3C[C@H]([N+]3(C)CCCCC3)[C@@H]4OC(C)=O)[C@@]2(C)C[C@@H]1N1CCCCC1
inactive: CP315 | DFO2036 | DIV30 | ECU

O=C(Oc1cccc2cccnc12)c1ccccc1
not listed: CP315 | CP325
inactive: all other assays above

Cc1ncc(CO)c(C=O)c1O
inactive: CP335 | DFO2036 | Dd2 | ECU

O=C(Nc1cccc(C2=NCCN2)c1)Nc1cccc(C2=NCCN2)c1
active: CP315 16.9 µM | CP329 13.5 µM | CP335 12 µM | DFO2036 1.78 µM | DIV14 3.01 µM | DIV17 4.26 µM | DIV30 13.5 µM | Dd2 0.891 µM | ECU 3.16 µM

CN(C)CCN1C(=O)c2ccccc2N(C)c2ccccc21
active: Dd2 11.2 µM
inactive: CP315 | CP329 | ECU

O=C(CN1CCN(Cc2ccc3c(c2)OCO3)CC1)N1c2ccccc2Sc2ccccc21
active: DIV14 12 µM | Dd2 11.2 µM

CN1CCc2cccc3c2[C@H]1Cc1ccc(O)c(O)c1-3
active: CP335 3.79 µM | DIV14 7.57 µM | DIV17 7.57 µM
inactive: Dd2

NC1CCN(c2nc3c(cc2F)c(=O)c(C(=O)O)cn3-c2ccc(F)cc2F)C1 (configuration not stated)
inactive: CP315 | DIV14 | DIV17 | DIV30

CN(C)CCC[C@@]1(c2ccc(F)cc2)OCc2cc(C#N)ccc21
not listed: CP315 | Dd2
inactive: all other assays above

O=C(O)CCC(=O)Nc1ccc(S(=O)(=O)Nc2nccs2)cc1
not listed: CP325
inactive: all other assays above

Cc1ccc2c(Br)cc(Br)c(O)c2n1
active: CP315 12 µM | CP329 15.1 µM | DFO2036 10 µM | DIV30 16.9 µM | Dd2 11.2 µM

CC(C)[N+](C)(C)CC(O)COc1cccc2ccccc12 (configuration not stated)
inactive: CP329 | DIV14 | DIV30
active: CP335 9.53 µM

CNCCCCOc1ccccc1Cc1ccccc1
active: DIV14 3.79 µM | DIV17 1.9 µM | Dd2 2.51 µM

CN(CCCN1c2ccccc2CCc2ccccc21)CC(=O)c1ccc(Cl)cc1
active: CP335 13.5 µM | DIV14 4.26 µM | DIV17 4.78 µM | Dd2 7.08 µM | ECU 10 µM
inactive: CP315

O=C1C(CCS(=O)c2ccccc2)C(=O)N(c2ccccc2)N1c1ccccc1 (configuration not stated)
not listed: CP315
inactive: all other assays above

O=C(O)CCc1nc2ccccc2[nH]1
active: Dd2 0.0007 µM

Cc1cc(-c2ccccc2)nnc1NCCN1CCOCC1
active: DIV17 8.49 µM
inactive: CP315 | CP329 | CP335 | DFO2036

Oc1ccc(Cl)cc1Cc1cc(Cl)ccc1O
inactive: CP315 | CP329 | CP335 | DFO2036 | Dd2

CC(C)(C)NC[C@H](O)COc1cccc2c1CCCC2=O
not listed: CP315 | DIV14
inactive: all other assays above

CN(C)CCOC(c1ccc(Cl)cc1)c1ccccn1 (configuration not stated)
active: Dd2 4.47 µM
inactive: CP315 | CP329 | DFO2036 | ECU

C[N+]1(C)CCC(=C(c2ccccc2)c2ccccc2)CC1
inactive: CP315 | CP329 | DFO2036 | DIV30 | Dd2 | ECU

CCCCCN=C(N)N/N=C/c1c[nH]c2ccc(OC)cc12
active: CP335 6.01 µM | DFO2036 5.01 µM | DIV14 2.69 µM | DIV17 1.51 µM | DIV30 12 µM | Dd2 3.16 µM | ECU 8.91 µM
inactive: CP315

Clc1cccc(C(c2ccc3nc[nH]c3c2)n2ccnc2)c1 (configuration not stated)
active: DFO2036 10 µM | DIV14 15.1 µM | DIV17 13.5 µM | DIV30 12 µM | ECU 3.16 µM

CCN(CC)CCOC(=O)C1(c2ccccc2)CCCC1
inactive: CP329 | DFO2036 | DIV30 | ECU
active: Dd2 8.91 µM

COC(=O)C(c1ccccc1Cl)N1CCc2sccc2C1 (configuration not stated)
inactive: DIV14 | DIV30 | Dd2

CC(C)Cc1ccc(CC(=O)O)cc1
not listed: CP315
inactive: all other assays above

CC(C)NCC(O)c1ccc2ccccc2c1 (configuration not stated)
inactive: CP329
active: CP335 12 µM | DIV14 6.75 µM | DIV17 6.75 µM | DIV30 12 µM | Dd2 7.08 µM | ECU 3.98 µM

CCCN(CCc1cccs1)[C@H]1CCc2c(O)cccc2C1
active: CP325 12 µM | CP335 8.49 µM | DFO2036 10 µM | DIV14 4.26 µM | DIV17 3.01 µM | DIV30 5.36 µM | Dd2 2.51 µM | ECU 2.82 µM

CC(C)(C)NC[C@H](O)COc1nsnc1N1CCOCC1
active: CP335 8.49 µM | DFO2036 6.31 µM | DIV14 3.38 µM | DIV17 3.38 µM | Dd2 5.62 µM | ECU 7.94 µM
inactive: CP315

CN1CCN(c2c(F)cc3c(=O)c(C(=O)O)cn4c3c2SCC4)CC1
active: Dd2 10 µM
inactive: CP315 | CP329 | DIV14 | DIV17 | DIV30

CCCCNc1ccc(C(=O)OCCOCCOCCOCCOCCOCCOCCOCCOCCOC)cc1
not listed: CP315 | DIV14
inactive: all other assays above

CCN(CC)CCOc1ccc2c(c1)C(=O)c1cc(OCCN(CC)CC)ccc1-2
active: DIV14 13.5 µM | DIV17 9.53 µM | Dd2 12.6 µM | ECU 8.91 µM
inactive: CP315

OC(C#CCN1CCCC1)(c1ccccc1)c1ccccc1
active: DIV17 13.5 µM | Dd2 8.91 µM
inactive: CP315

CCOC(=O)Nc1ccc2c(c1)N(C(=O)CCN1CCOCC1)c1ccccc1S2
not listed: CP315 | DIV17
inactive: all other assays above

— PubChem BioAssay (NCATS)
